The results in this text go back to PubChem BioAssay (NCATS).

Records with an inconclusive call do not appear. The source made the active and inactive calls. The call rests on the fitted dose curve; in most records, active means well fitted curve in the direction sought with a large enough effect; inconclusive means small, poorly fitted or top-dose-only effect, or another doubt; inactive means no such curve, though single readings can be large; an effect the other way counts as inactive or inconclusive.

Test [1] in a line: Quantitative High-Throughput drug screen in 47 multiple myeloma cell lines against the NCATS MIPE library collection: PE2_PLB cell viability assay (AID 1919869). Further: nearly all actives have a fitted effect of over 35% in size. Further: potency means the concentration at half of the fitted maximal effect. In a few lines: (§1)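 Readout: median RLU from CellTiter-Glo after 5 min at room temperature. Preceding step was 48 h drug treatment of 500 cells/well at 37 °C, 5% CO2, with DMSO-only and media-only control wells.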
Test [2] in a line: Quantitative High-Throughput drug screen in 47 multiple myeloma cell lines against the NCATS MIPE library collection: PCM6_Riken cell viability assay (AID 1919870). Further: nearly all actives have a fitted effect of over 30% in size. Further: potency means the concentration at half of the fitted maximal effect. In a few lines: as §1
Test [3] is described as follows: Quantitative High-Throughput drug screen in 47 multiple myeloma cell lines against the NCATS MIPE library collection: OPM2_DSMZ cell viability assay (AID 1919872). Further: nearly all actives have a fitted effect of over 30% in size. Further: potency means the concentration at half of the fitted maximal effect. In a few lines:
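Steps: seed 500 cells per well; pin-transfer MIPE 4.0 library; incubate 48 h at 37C, 5% CO2, humidified; add CellTiter-Glo, 5 min room temperature; read luminescence.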

The nature of test [4]: Quantitative High-Throughput drug screen in 47 multiple myeloma cell lines against the NCATS MIPE library collection: KMS11_JCRBsus cell viability assay (AID 1919873). Further: nearly all actives have a fitted effect of over 50% in size. Further: potency means the concentration at half of the fitted maximal effect. In a few lines: as §1
The nature of test [5]: Quantitative High-Throughput drug screen in 47 multiple myeloma cell lines against the NCATS MIPE library collection: KMS28BM_JCRB cell viability assay (AID 1919874). Further: nearly all actives have a fitted effect of over 35% in size. Further: potency means the concentration at half of the fitted maximal effect. In short, it runs like this: as §1
The nature of test [6]: Quantitative High-Throughput drug screen in 47 multiple myeloma cell lines against the NCATS MIPE library collection: RPMI8226_ATCC cell viability assay (AID 1919871). Further: nearly all actives have a fitted effect of over 30% in size. Further: potency means the concentration at half of the fitted maximal effect. In a few lines:
as §1

The target in test [7] is Cytochrome P450 3A4 (Homo sapiens) (UniProt P08684). The test is described as follows: qHTS for inhibitors of CYP3A4 against the NCATS DSHEA and TCM libraries (AID 1919971).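 Further: inhibition lowers luminescence from luciferin made by CYP3A4.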 In a few lines: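 Substances were tested against enzyme with a pro-luciferin substrate; minus-enzyme wells served as background. After NADPH-initiated oxidation (30-45 min, RT), light was generated with P450-Glo reagent.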
Chain of Cytochrome P450 3A4 (Homo sapiens) (P08684 whole entry, looked up): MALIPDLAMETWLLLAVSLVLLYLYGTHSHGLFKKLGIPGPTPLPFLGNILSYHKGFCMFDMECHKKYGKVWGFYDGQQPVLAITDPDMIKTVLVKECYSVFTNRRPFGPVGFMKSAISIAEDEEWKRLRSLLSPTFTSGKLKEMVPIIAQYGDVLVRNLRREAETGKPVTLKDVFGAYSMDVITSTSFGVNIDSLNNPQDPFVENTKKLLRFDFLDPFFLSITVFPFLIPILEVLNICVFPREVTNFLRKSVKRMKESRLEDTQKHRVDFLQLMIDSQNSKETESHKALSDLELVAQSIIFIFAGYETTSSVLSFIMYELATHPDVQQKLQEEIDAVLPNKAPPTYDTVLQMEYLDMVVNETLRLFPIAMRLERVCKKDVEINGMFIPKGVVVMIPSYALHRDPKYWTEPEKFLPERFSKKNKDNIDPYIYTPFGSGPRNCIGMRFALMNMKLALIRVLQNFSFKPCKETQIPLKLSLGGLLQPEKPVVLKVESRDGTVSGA
(In general: qHTS replaces the single test concentration by a dilution series.)

For test [8], the target named is Cytochrome P450 2D6 (Homo sapiens) (UniProt P10635). The test is described as follows: qHTS for inhibitors of CYP2D6 against the NCATS DSHEA and TCM libraries (AID 1919972). In short, it runs like this:
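qHTS, concentration–response format with most substances from 19.5 nM. CYP2D6 + pro-luciferin substrate, 15 min with compound, then 1x NADPH regen, 30–45 min RT dark. Glo detection 30 min, luminescence. Quinidine control.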

The target of test [9] is Cytochrome P450 2C9 (Homo sapiens) (UniProt P11712). The test is described as follows: qHTS for inhibitors of CYP2C9 against the NCATS DSHEA and TCM libraries (AID 1919973).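 Further: luminogenic pro-luciferin CYP2C9 substrate turned into luciferin with NADPH regeneration; series mostly up to about 34 µM.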 The source says: (§2) Assay Development and Screening Technology Laboratory (ADST)
Chain of Cytochrome P450 2C9 (Homo sapiens) (P11712 whole entry, looked up): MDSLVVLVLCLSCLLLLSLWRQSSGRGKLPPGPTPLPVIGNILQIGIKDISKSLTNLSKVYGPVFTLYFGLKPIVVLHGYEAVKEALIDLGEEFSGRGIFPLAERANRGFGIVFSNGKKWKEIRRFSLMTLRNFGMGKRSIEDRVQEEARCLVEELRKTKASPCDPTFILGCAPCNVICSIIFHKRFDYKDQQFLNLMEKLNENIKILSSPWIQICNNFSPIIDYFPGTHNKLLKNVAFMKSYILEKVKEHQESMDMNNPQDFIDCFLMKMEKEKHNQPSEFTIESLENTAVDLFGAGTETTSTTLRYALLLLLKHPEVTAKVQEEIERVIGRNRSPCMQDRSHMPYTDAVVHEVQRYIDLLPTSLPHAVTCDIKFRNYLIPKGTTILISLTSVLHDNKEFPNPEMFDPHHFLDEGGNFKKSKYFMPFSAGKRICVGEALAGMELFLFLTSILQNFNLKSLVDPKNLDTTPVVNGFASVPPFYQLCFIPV
(§3) National Center for Advancing Translational Sciences (NCATS), Rockville, MD
(§4) National Institute of Health (NIH), Bethesda, Maryland
(§5) Dietary Supplements and Natural Products have minor oversight of their safety and efficacy. We assembled a collection of Dietary Supplements and Natural Products (DSNP) as well as Traditional Chinese Medicinal (TCM) Plant extracts, which were screened against an in vitro panel of assays, including a liver cytochrome p450 enzyme panel, CAR/PXR signaling pathways, and P-gp transporter assays, to assess their activity. This pipeline facilitated the interrogation of Natural Product-Drug Interaction (NaPDI) through prominent metabolizing pathways. In addition, we compared the activity profiles of the DSNP/TCM substances with those of an approved drug collection. Many of the approved drugs have well-annotated mechanisms of action (MOA) while the MOAs for most of the DSNP and TCM samples remain unknown. […] Overall, we highlight four significant bioactivity profiles (measured by p-values) as examples of this prediction. […] To profile potential P-gp activity, a differential cell viability was measured against two cell lines: a parental KB-3-1 human cervical adenocarcinoma cell line and the drug-resistant subline KB-8-5-11 that overexpresses P-gp. […]
(§6) 9; Read; Luminescence; ViewLux plate reader. […]

In test [10] the target is Cytochrome P450 2C19 (Homo sapiens) (UniProt P33261). The test is described as follows: qHTS for inhibitors of CYP2C19 against the NCATS DSHEA and TCM libraries (AID 1919974).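 Further: luminescence from luciferin released by CYP2C19 oxidation of a pro-luciferin substrate.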
Chain of Cytochrome P450 2C19 (Homo sapiens) (P33261 whole entry, looked up): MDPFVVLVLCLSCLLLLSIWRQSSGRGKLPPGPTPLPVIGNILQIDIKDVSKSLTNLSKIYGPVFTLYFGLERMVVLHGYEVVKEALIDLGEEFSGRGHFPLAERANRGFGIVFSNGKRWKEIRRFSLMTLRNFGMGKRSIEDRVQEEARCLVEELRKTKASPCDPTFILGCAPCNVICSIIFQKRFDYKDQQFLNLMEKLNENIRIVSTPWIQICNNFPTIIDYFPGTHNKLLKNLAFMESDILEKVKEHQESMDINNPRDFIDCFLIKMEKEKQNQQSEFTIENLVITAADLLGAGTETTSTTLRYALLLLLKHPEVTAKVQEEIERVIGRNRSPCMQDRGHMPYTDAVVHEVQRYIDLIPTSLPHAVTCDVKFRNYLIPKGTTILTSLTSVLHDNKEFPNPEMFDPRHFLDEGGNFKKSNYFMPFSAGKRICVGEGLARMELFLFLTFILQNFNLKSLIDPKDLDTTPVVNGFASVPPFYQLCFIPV
Description: as §2, §3, §4, §5, §6

Chain of Cytochrome P450 2D6 (Homo sapiens) (P10635 whole entry, looked up): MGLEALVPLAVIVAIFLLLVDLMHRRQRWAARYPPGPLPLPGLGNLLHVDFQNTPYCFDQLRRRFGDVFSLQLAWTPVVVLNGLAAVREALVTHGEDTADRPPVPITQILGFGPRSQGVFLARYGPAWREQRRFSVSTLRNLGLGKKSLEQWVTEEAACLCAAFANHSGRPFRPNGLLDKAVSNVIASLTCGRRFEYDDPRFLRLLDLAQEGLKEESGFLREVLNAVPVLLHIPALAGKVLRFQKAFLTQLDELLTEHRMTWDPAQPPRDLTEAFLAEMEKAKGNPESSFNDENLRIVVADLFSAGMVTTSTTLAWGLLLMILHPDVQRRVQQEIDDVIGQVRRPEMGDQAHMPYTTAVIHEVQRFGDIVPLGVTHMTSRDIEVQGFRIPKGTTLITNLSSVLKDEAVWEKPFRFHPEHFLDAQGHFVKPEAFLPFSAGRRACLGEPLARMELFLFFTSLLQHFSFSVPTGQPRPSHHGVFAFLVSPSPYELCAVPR

Regarding `C[C@@H]1CN(Cc2ccc(F)cc2)[C@@H](C)CN1C(=O)c1cc2c(C(=O)C(=O)N(C)C)cn(C)c2cc1Cl`, the Potency is 16.6 µM (active) in test [1] and 18.7 µM (active) in test [2]. Further, in test [3], the Potency entry was “inactive”.
Take `Cn1cc(-c2ccc3nnc(C(F)(F)c4ccc5ncccc5c4)n3n2)cn1`: the Potency result in test [1], in test [2], in test [3], in test [4] and in test [5] was “inactive” throughout.
Take `O=c1n(CCCN2CCN(c3cccc(Cl)c3)CC2)nc2ccccn12`: the Potency entry in [1], in [6], in [3] and in test [4] was “inactive” in each case.
For the compound `C[C@]12CC[C@H](O)CC1=CC[C@@H]1[C@H]2CC[C@]2(C)C(c3cccnc3)=CC[C@H]12`, the Potency result in [1], in test [6], in test [3] and in [5] was “inactive” each time.
For `O=C(C=Cc1ccc(/C=C/C(=O)Nc2ccc(C3=NCCN3)cc2)cc1)Nc1ccc(C2=NCCN2)cc1`, the Potency result in test [1], in test [6], in [4] and in [5] was “inactive” in each case. For the same compound, the Potency in test [3] was 0.662 µM (active).
With `Cc1csc(NC(=O)c2sc3nc4c(c(C(F)(F)F)c3c2N)CCC4)n1`, the Potency entry in test [1] and in test [3] was “inactive” each time. The Potency in test [6] is 13.2 µM (active); in test [5], 26.4 µM (active).
As for `Nc1nc2[nH]cc(CCc3ccc(C(=O)N[C@@H](CCC(=O)O)C(=O)O)cc3)c2c(=O)[nH]1`, the Potency entry in test [1], in [3] and in test [5] was “inactive” throughout. Moreover, the Potency in test [6] is 0.264 µM (active); in test [4], 0.59 µM (active).
Regarding `Cn1c(=O)c(F)c(Nc2ccc(I)cc2F)c2c(=O)n(C[C@@H](O)CO)cnc21`, the Potency in [1] was 9.35 µM (active). In addition, the Potency result in test [6] and in test [5] was “inactive” throughout.
As for `Cc1cccc(-c2nn(C(=S)Nc3ccccc3)cc2-c2ccnc3ccccc23)n1`, the Potency in test [1] is 7.43 µM (active). Also, the Potency entry in [6], in test [3] and in test [5] was “inactive” throughout.
Regarding `O=c1ncn2nc(Sc3ccc(F)cc3F)ccc2c1-c1c(Cl)cccc1Cl`, the Potency in [1] is 3.72 µM (active). In addition, the Potency entry in test [6] and in [5] was “inactive” in each case.
Take `CCOc1ccc(Cc2cc([C@@H]3O[C@H](CO)[C@@H](O)[C@H](O)[C@@H]3O)ccc2Cl)cc1`: the Potency entry in test [1], in test [6], in test [3], in test [4] and in test [5] was “inactive” each time.
With `c1ccc(-c2nn3c(c2-c2ccnc4cc(OCCN5CCOCC5)ccc24)CCC3)nc1`, the Potency is 10.5 µM (active) in test [1] and 20.9 µM (active) in test [6]. For the same compound, in [5], the Potency entry is “inactive”.
On the same counts, the results for `CC(C[N+](C)(C)C)OC(N)=O` (configuration not stated) are “inactive”, “inactive” and “inactive”.
For `OCCn1cc(-c2cnc3nnn(Cc4ccc5ncccc5c4)c3n2)cn1`, the Potency result in [1], in test [6], in [4] and in test [5] was “inactive” in each case.
With `NNCCc1ccccc1`, the Potency result in test [1], in test [6] and in [4] was “inactive” each time.
On to `NC[C@H](O)c1ccc(O)c(O)c1`, for which, in [1], the Potency was 11.8 µM (active). Moreover, the Potency result in [3] was “inactive”.
Consider `CO[C@@H]1[C@H](N(C)C(=O)c2ccccc2)C[C@H]2O[C@]1(C)n1c3ccccc3c3c4c(c5c6ccccc6n2c5c31)C(=O)NC4`, for which the Potency was 0.59 µM (active) in test [1]; 7.43 µM (active) in test [6]; 3.72 µM (active) in test [3]; 1.87 µM (active) in test [4]; 2.96 µM (active) in [5].
Turning to `Cn1cnc([N+](=O)[O-])c1Sc1ncnc2nc[nH]c12`, the Potency in test [1] was 14.8 µM (active); in test [6], 0.935 µM (active); in test [3] it was 0.833 µM (active); in test [5] it was 5.9 µM (active).
As for `Oc1ccc(C2CNCCc3c2cc(O)c(O)c3Cl)cc1` (configuration not stated), the Potency result in test [1], in [6], in [3], in test [4] and in test [5] was “inactive” throughout.
In the case of `CC(C)C[C@H](NC(=O)[C@@H](O)[C@H](N)Cc1ccccc1)C(=O)O`, the Potency is 26.4 µM (active) in [1], 20.9 µM (active) in [6], 9.35 µM (active) in test [4] and 16.6 µM (active) in test [5].
In the case of `CC1(C)SCCN(S(=O)(=O)c2ccc(OCC#CCO)cc2)[C@@H]1C(=O)NO`, the Potency result in [1], in test [6], in [3] and in [5] was “inactive” throughout.
In the case of `Cc1cc2c(C(C)C)c(O)c(O)c(C=O)c2c(O)c1-c1c(C)cc2c(C(C)C)c(O)c(O)c(C=O)c2c1O`, the Potency in test [1] is 5.9 µM (active); in test [6], 20.9 µM (active); in test [3], 18.7 µM (active); in test [4], 5.9 µM (active); in test [5], 10.5 µM (active).
Take `CCCC(CCC)C(=O)O`: the Potency result in test [1], in test [6], in test [3], in test [4] and in [5] was “inactive” throughout.
With `Cc1ccccc1C(OCCN(C)C)c1ccccc1` (configuration not stated), the Potency entry in test [1], in [6], in test [3] and in [4] was “inactive” in each case. In addition, in [5], the Potency was 7.43 µM (active).
On to `CCOc1ccn(-c2ccc(F)cc2)c(=O)c1C(=O)Nc1ccc(Oc2ccnc(N)c2Cl)c(F)c1`, for which, in test [1], the Potency is 13.2 µM (active). The Potency entry in test [3] was “inactive”.
Turning to `NC(=O)c1cnccn1`, the Potency entry in [1], in test [6], in [3], in test [4] and in test [5] was “inactive” throughout. Besides, the result in test [7], in [8], in [9] and in test [10] was inactive.
For `CCCc1nc2c(C)cc(-c3nc4ccccc4n3C)cc2n1Cc1ccc(-c2ccccc2C(=O)O)cc1`, in test [1], the Potency is 11.8 µM (active). Moreover, the Potency entry in test [6], in test [3], in [4] and in [5] was “inactive” each time.
For the compound `Cc1c(CN2CCN(C(=O)C(C)C)CC2)sc2c(N3CCOCC3)nc(-c3cnc(N)nc3)nc12`, the Potency in [1] was 0.0662 µM (active); in test [6] it was 0.0296 µM (active); in test [3] it was 0.118 µM (active); in test [5], 0.0372 µM (active).
